The text below walks through data of ChEMBL document CHEMBL4513216, “Probing the Open Global Health Chemical Diversity Library for Multistage-Active Starting Points for Next-Generation Antimalarials” (ACS Infect Dis, 2020).

Each structure is given as a SMILES string. In all, about 65,000 compounds went through this assay and about 2,100 (3.2%) showed an effect of 50% or more. The median lay at about -52%. Only a selection was taken, and strong results are over-represented in it overall.

For this experiment, the system named is Plasmodium falciparum. As to the kind of experiment: Screen against P. falciparum Asexual Blood Stage (ABS), at 5uM. Type of experiment: functional, Dd2. The note with it: tested at 5 uM.
Take `c1cncc(CN2CCC3(CCCN(c4nncs4)C3)C2)c1` (stereo unspecified): the INHIBITION is reported as -82.9%.

As to `CCc1noc(C(C)N2CCN(CC)CC2)n1` (stereo unspecified), the INHIBITION is reported as -70%. With `CN1CCC(c2cncc(Cl)n2)CC1`, the INHIBITION amounted to -28.5%.

Take `Cc1noc(C)c1CN1C(=O)[C@@H]2CC[C@H]1CN(Cc1ncc[nH]1)C2`: the INHIBITION is given as -55.8%. For the molecule `O=C1CO[C@@H]2CN(C3CCOCC3)C[C@H]2N1Cc1ccncc1`, the INHIBITION is recorded as -24.5%. With `O=C(Nc1ccccc1)[C@H]1CN2CC[C@H]1C[C@@H]2Cn1cc(CCO)nn1`, the INHIBITION is -52.4%. As to `c1cc(COC[C@H]2CCC[C@]23CNCCO3)ccn1`, the INHIBITION turned out to be 14.9%. Turning to `CCc1cc(CN(C)C(=O)CN2CC(Cc3ccccc3)CC2=O)on1` (stereo unspecified), the INHIBITION is on record as -126%. Turning to `Cc1ccc(Cl)cc1-n1nnnc1C1(N2CCCC2)CCCCC1`, the INHIBITION is on record as -125%. Turning to `CN(C)C(=O)CN1C[C@@H]2OCCN(c3ncc(F)cn3)[C@@H]2C1`, the INHIBITION is given as -196%.

With `O=C(Cc1ccc(F)cc1)N1CCN(CC(O)c2ccccc2)CC1` (stereo unspecified), the INHIBITION came to -18%. With `CNC(=O)CN1CCO[C@H]2CN(C(=O)c3ccncc3F)C[C@H]21`, the INHIBITION was -74.6%. In the case of `Clc1ccccc1-c1cc(CNc2ncnc3c2CCNCC3)no1`, the INHIBITION is recorded as 80.3%. `COc1cccc([C@@H]2CCN(Cc3c[nH]c(C)n3)C[C@H]2O)c1`: the INHIBITION is reported as -35.2%.

Regarding `CCC12CN3CC(C)(CN(C1)C3c1[nH]c(=O)[nH]c(=O)c1C)C2=O` (stereo unspecified), the INHIBITION is reported as -51.4%. Consider `O=C(C1CC1)N1CCOC2(CCNCC2)C1`, for which the INHIBITION was -22.2%. In the case of `CCC1CN(CC(=O)NCCN(CC)CC)c2ccccc2S1` (stereo unspecified) it was 76.7%; in that of `CCn1ccnc1CN1CCNCC1C` (stereo unspecified), -43.7%; in that of `COc1cccc(CC(=O)N2CCCSCC2CN2CCCC2)c1` (stereo unspecified), 54.7%.

For the molecule `Cc1cccc(CN2CCC[C@@H]3CN(C(=O)c4ccco4)C[C@@H]32)n1`, the INHIBITION is recorded as -73.5%.

As to `CCN1CCC2(COCc3c(C)nc(N4CCOCC4)nc32)C1` (stereo unspecified), the INHIBITION was -129%. In the case of `CCC(CNC(=O)CNC(C)=O)Oc1cccc(F)c1` (stereo unspecified) it was 85%; in that of `c1cnc2c(c1)CN(C1CCOC1)CCN2CC1CC1` (stereo unspecified), -73.8%; in that of `Oc1ccc(Cl)cc1CNCc1cccc(C(F)(F)F)c1`, 89%. Consider `CN1CCN(c2ccccc2NC(=O)NCCc2ccccc2)CC1`, for which the INHIBITION is on record as 83.9%. `Clc1ccccc1C1(c2ccnc(C3CCCC3)n2)CCNCC1`: the INHIBITION stood at 83%.

In the case of `Cc1cccc(CN2CCN(C(=O)N(C)C)[C@@H]3CS(=O)(=O)C[C@@H]32)n1`, the INHIBITION was -85.1%. In the case of `O=C1N(Cc2ccncc2)CCC12CCCNC2` (stereo unspecified) it was -59.6%; in that of `O=C1[C@H]2CN(Cc3nccs3)C[C@H]2CN1c1cncnc1`, -64.4%; in that of `CCc1cnc(N)nc1NC(C)c1ccc(C)c(C)c1` (stereo unspecified), 73.8%. On to `O=C(c1cscn1)N1CCN2C[C@H](OCc3cccnc3)C[C@H]2C1`, for which the INHIBITION is recorded as -55.9%. Regarding `O=C(c1cnn2c1OCCC2)N1CCC2(CC1)OCCO2`, the INHIBITION is -54.5%. As for `Cc1cc(C)c2c(NCCC34CCCN3CCC4)ncnc2n1`, the INHIBITION is -48.6%.

Turning to `O=C(CN(C1=NCCCCC1)c1ccc(Cl)cc1)c1ccccc1`, the INHIBITION was determined as 75.5%. The value for `CC(Cc1ccc(Cl)cc1)NC(=O)Nc1cnn(CC(N)=O)c1` (stereo unspecified) was 22.5%.

On to `COCCN1CCC2(CC1)CC(NCc1ccc(C)s1)c1ccccc12` (stereo unspecified), for which the INHIBITION is on record as 77.2%. The value for `Cn1ccnc1CN1CCC2(CC(=O)N(c3ccccn3)C2)C1` (stereo unspecified) was -145%; that for `O=C(c1cc(-n2cnnn2)ccc1Cl)N1CCC2(CC1)OCCO2` was -29.7%. In the case of `c1cc(CN2CCOCC3(CCN(C4CCOCC4)C3)C2)ccn1` (stereo unspecified) it was -38.5%. Turning to `Cc1cccc(CN2C[C@@H]3COC[C@]3(COCC(=O)N(C)C)C2)n1`, the INHIBITION is recorded as -104%. As to `CC(Cn1ccnc1)NCc1csc2c1CCCC2` (stereo unspecified), the INHIBITION is on record as 22.3%.

For the molecule `C=Cc1cccc(CN2C[C@@H](CN(C)CC)[C@@H](CO)C2)c1`, the INHIBITION turned out to be 87.6%.

Regarding `CC(C)[C@H](N)C(=O)N1CCSc2ccccc2C1`, the INHIBITION was 73.7%. As for `O=C(Nc1cccnc1)[C@H]1CN(C2CCCC2)C[C@H]2OCC[C@@H]12`, the INHIBITION was -39.7%. Turning to `COc1cc(CNC(c2ccccc2)c2nccn2C)cc(OC)c1` (stereo unspecified), the INHIBITION turned out to be 75.5%. For the molecule `Cc1noc(C)c1CN(C)C(=O)CN1CC(c2ccccc2)CC1=O` (stereo unspecified), the INHIBITION is recorded as -83.2%. With `Cc1cccc2c1ccn2CC(=O)NC[C@@H]1CCCN2CCCC[C@H]12`, the INHIBITION is 70.9%. On to `COc1ccc(C(=O)C2CCCN(Cc3ccncc3)C2)cc1OC` (stereo unspecified), for which the INHIBITION is -128%. For the molecule `COc1cccc(S(=O)(=O)N2C[C@@H](N(C)C)[C@H](C(C)C)C2)c1`, the INHIBITION is given as 72.2%. As to `c1ccc(CN2CCOCC3(CCN(C4CCOCC4)C3)C2)cc1` (stereo unspecified), the INHIBITION is 82.2%. As to `Cn1ccnc1CN1CCCC(CCc2ccc(F)c(F)c2)C1` (stereo unspecified), the INHIBITION is 74.5%. With `COc1ncc(-c2cc(NC3CCCC3)nc3[nH]ccc23)c(OC)n1`, the INHIBITION worked out at 74%. With `Fc1ccccc1Sc1ccccc1CNC1=NCCN1`, the INHIBITION is 77.4%. As for `Cn1cc(CN2C[C@H]3CN(c4cncnc4)C(=O)[C@H]3C2)cn1`, the INHIBITION amounted to -44.8%.

Take `CCOc1ccc(CN2CCCC(c3cc4ncccc4[nH]3)C2)cc1` (stereo unspecified): the INHIBITION stood at 85%. With `c1cnc(N2CCCC3(COCCN(CC4CC4)C3)C2)nc1` (stereo unspecified), the INHIBITION is 37.4%. In the case of `Cc1ccc(CN2CCC3(CCN(S(=O)(=O)c4ccccc4)C3)C2)o1` (stereo unspecified) it was 79.6%; in that of `Cc1ccc(OCC(=O)N2CCN[C@H]3CS(=O)(=O)C[C@H]32)cn1`, -103%. For `Cn1c(CN2CCCCC2)cc(=O)c(O)c1CN1CCCCC1`, the INHIBITION was determined as 81.8%. In the case of `c1cncc(OC[C@@H]2CCC[C@@]23CN(Cc2nccs2)CCO3)c1` it was -85.2%; in that of `COCC1COCCC12CCN(C(=O)Cc1cccc(OC)c1)CC2` (stereo unspecified), -3.52%; in that of `Cc1cc(CN2CC[C@H]3[C@H]2CCN3C)oc1C`, 43%. For `Cc1nc2c(C)cccc2cc1C(=O)N1CCC2(CCCNC2)C1` (stereo unspecified), the INHIBITION is -31.7%. Take `CSc1ccc(C2SCC(=O)Nc3c2c(=O)[nH]n3C2CCOCC2)cc1` (stereo unspecified): the INHIBITION was -122%. On to `COc1ccccc1CCN[C@@H]1c2ccccc2C2(CCNCC2)[C@H]1O`, for which the INHIBITION was 81.5%. In the case of `CCn1cncc1Cn1ncc2ccccc2c1=O` it was -114%. The value for `Cc1nc2sccn2c1CN(CCCN(C)C)Cc1ccco1` was 86.2%. `CCC(O)Cn1cc(C2=CCN(Cc3cc(O)nc(C)n3)CC2)cn1` (stereo unspecified): the INHIBITION was determined as -24.6%. In the case of `OCCN1CCC(CNCc2ccc(N3CCCCC3)cc2)CC1` it was 91.9%. `O=C(NCc1cc2n(n1)CCCNC2)C1(c2ccccc2)CCCCC1`: the INHIBITION is on record as 73.7%. Regarding `Cc1ccc(N2CCO[C@H]3CN(Cc4ccc(F)cc4)C[C@H]32)nn1`, the INHIBITION is reported as -3.71%. Take `CCCN1CCN(C(=O)c2cnccc2C)[C@H]2CS(=O)(=O)C[C@H]21`: the INHIBITION amounted to -12.9%. As to `N#Cc1ccc(OC[C@]23COC[C@H]2CN(Cc2nccs2)C3)nc1`, the INHIBITION turned out to be -22.3%. In the case of `CCOc1c(Cl)cc(Cl)cc1CNCCCn1ccnc1` it was 75.9%; in that of `Cc1ccc(CN2CCN(C)c3ncccc3C2)o1`, -75.5%. Consider `CNc1ncccc1C(=O)N1CCN(C)C2(CCN(C)CC2)C1`, for which the INHIBITION is -111%. Take `Cc1cc(C)nc(Nc2ccc(C3CCCCN3)cn2)n1` (stereo unspecified): the INHIBITION is given as -64.1%. On to `Cn1cc(CN2CC[C@@H]3[C@@H]2CCN3C(=O)Cc2cccc(F)c2)cn1`, for which the INHIBITION is on record as -39.1%. For the molecule `O=C(c1cscn1)N1CCC2(CN(Cc3ccncc3)C2)C1`, the INHIBITION is recorded as -48%.

In the case of `CCNC(=O)[C@H]1CN(Cc2ccccc2)C[C@@H]1C(=O)c1ccccc1`, the INHIBITION is -76.3%.

`CC(C)CN1CCNC(=O)C12CCN(C(=O)c1ccccn1)CC2`: the INHIBITION is recorded as -97.5%. On to `CO[C@H]1CNC[C@@H]1NC(=O)c1cc(C)nc2c(C)cc(C)cc12`, for which the INHIBITION is on record as 75.1%. With `N#Cc1cccc(N2CCOC3(CNCCOC3)C2)n1` (stereo unspecified), the INHIBITION worked out at 17%. Consider `CC(C)c1nccc([C@H]2C[C@@H]3CCN(Cc4ccco4)C[C@H]3O2)n1`, for which the INHIBITION came to -19.7%.

As to `COc1cc(OC)cc(C2SCC(=O)Nc3ccsc32)c1` (stereo unspecified), the INHIBITION was found to be -38.5%. In the case of `CN(Cc1ccco1)[C@@H]1CN(Cc2cccnc2)[C@@H]2CCCO[C@H]12`, the INHIBITION was determined as -40.9%. Regarding `CN(CCc1cccc2ccccc12)Cc1nc(N)nc(N(C)C)n1`, the INHIBITION is 92.2%. For the molecule `COc1ccccc1OCCCN(C)c1cc(C)nc(N)n1`, the INHIBITION is recorded as 73.5%. As to `CC(C)(C)n1cc(C2=CCN(CCc3ccccc3)CC2)cn1`, the INHIBITION was 68%. In the case of `CC(C)CN1C[C@@H]2C[C@H](C(=O)NCc3cccnc3)[C@H](C1)O2`, the INHIBITION is reported as -83.7%. For `CCc1[nH]c2c(CNc3nc(C)cc(NC)n3)cc(C)cc2c1C`, the INHIBITION was 89%. Consider `CC(C)NC(=O)[C@@H]1CC[C@@H]2[C@@H](CCN2Cc2cn(C)c3ccccc23)O1`, for which the INHIBITION is listed as 77.6%.

For `Cc1cc(CN2C[C@@H]3COC[C@]3(CN(C)C)C2)no1`, the INHIBITION is reported as -59%. In the case of `CCc1noc(C(C)N2CCN(C)CC2)n1` (stereo unspecified) it was -21%; in that of `CC(C)(C)n1cc(C(=O)NCCN2CCOCC2)c2cccnc21`, -89.4%. For `O=C1CSC(c2ccsc2)c2sccc2N1` (stereo unspecified), the INHIBITION is listed as -15.7%. For `Cc1cc(CN2CCN3C[C@H](c4ccccc4)[C@@H](CO)[C@H]3C2)on1`, the INHIBITION is listed as -81.4%. Consider `O=C(c1c[nH]c2ncccc12)N(Cc1ccco1)C1CCCC1`, for which the INHIBITION amounted to 87%.

`CCC/C=C/c1ccc(CN2CCN(C)CC2)cn1`: the INHIBITION was 0.24%. As for `COc1ccc(C(=O)C2CCCN(Cc3ccncc3)C2)c(OC)c1` (stereo unspecified), the INHIBITION was -17.9%.

Take `CN(C)[C@@H]1CCN(C(=O)Cc2cccs2)[C@H]1Cc1cnn(C)c1`: the INHIBITION is reported as -4.87%.
